From PubChem BioAssay (NCI)
This is part of a sample that, as a whole, favours compounds with a hit. Of some 83,000 tested, about 20% had one in any assay.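 The test compound was applied at a single concentration to cells in 96-well plates for 48 hours, and percent growth was recorded.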 Calls of active or inactive are those of the source. The calls were made as follows: active = growth percent below 10; inactive = the rest.

tested on: ACHN renal; test: NCI-60 one-dose screen, 48 h (100 = growth as untreated, 0 = no growth, -100 = all killed); settings: 10 µM unless noted

Row | Compound | growth
1 | NC(=O)C(=O)c1ccccc1NC=O | 94.8% (inactive)
2 | N#Cc1c(-c2ccccc2)[nH]c2ncc(-c3ccccc3)n2c1=O | 83.4% (inactive)
3 | O=S(=O)(Nc1cc(Cl)ccc1Cl)c1ccc(-c2cnc(C3CC3)o2)cc1 | 34.2% (inactive)
4 | COc1cc(C2CC(c3ccc(Nc4nc(Nc5ccc(Cl)cc5)nc(Nc5ccc(Cl)cc5)n4)cc3)=NN2C(C)=O)cc(OC)c1OC (stereo not given) | 96.7% (inactive)
5 | N#Cc1c(-c2ccc(Cl)cc2)c(C#N)c2c(C#N)c(N)nn2c1N | 87.7% (inactive)
6 | CC(=O)N1N=C(c2ccc(Nc3nc(Nc4ccccc4)nc(Nc4ccccc4)n3)cc2)CC1c1cccc([N+](=O)[O-])c1 (stereo not given) | 94.2% (inactive)
7 | N#CC1=C(c2ccccc2)Nc2c(c(-c3ccc(Cl)cc3)nn2-c2ccccc2)C12C(=O)Nc1ccc(Cl)cc12 (stereo not given) | 80.6% (inactive)
8 | O=C(Nc1nc2ccc(C(=O)N3CCN(/C=C/c4ccccc4)CC3)cc2s1)c1ccc(NCCc2ccccc2)c([N+](=O)[O-])c1 | 80.9% (inactive)
9 | Cc1ccc(/C=C2\COc3ccc(O)cc3C2=O)cc1 | 94% (inactive)
10 | CCNCCNc1cc(C2CCCCC2)c(C#N)c2nc3ccccc3n12 | -52.2% (active)
11 | Nc1c(C(=O)Nc2ccncc2)sc2nc3c(cc12)C(O)CCC3 (stereo not given) | 96.4% (inactive)
12 | C=CCN=c1sc2c(n1NC(=O)c1cc3ccc1CCc1ccc(cc1)CC3)C(=O)c1ccccc1C2=O | -95.3% (active)
13 | Cc1nc2sc(C(=O)Nc3cccc(Br)c3)c(N)c2cc1C(O)c1ccccc1 (stereo not given) | 33.2% (inactive)
14 | Cc1cc(S(=O)(=O)/N=C(\N)n2nc(C)c(C)c2C)c(SCc2ccccc2)cc1Cl | 71.2% (inactive)
15 | Oc1ccc(Cl)cc1/C=N\NC(=S)N/N=C/c1cc(Cl)ccc1O | 15.3% (inactive)
16 | O=C(/C=C/c1cccs1)Nc1ncc(Cc2ccccc2F)s1 | 31.5% (inactive)
17 | COC(=O)CC[C@H](C)[C@H]1CC[C@H]2[C@@H]3CC[C@@H]4CC5(CC[C@]4(C)[C@H]3CC(=O)[C@]12C)Nc1ccccc1NC5=NC(C)(C)C (stereo not given in full) | 86.4% (inactive)
18 | CC1CCc2c(C(=O)Nc3ncc(Cc4cccc([N+](=O)[O-])c4)s3)csc2C1 (stereo not given) | 30.5% (inactive)
19 | O=C1/C=C/[C@@H](O)[C@@H]2C[C@@H](O)C[C@H]2/C=C/CCC[C@H](CCc2ccccc2)O1 | 7.03% (active)
20 | O=C(Nc1ccccc1O)c1ccc(CNC(=O)c2sccc2Nc2ccnc(C(F)(F)F)c2)cc1 | 49.3% (inactive)

Row | Compound | growth
21 | COc1ccc(C(=O)/C=C/c2c(C(F)(F)F)nc3ccccn23)cc1OC | -41.1% (active)
22 | CCC(=C(c1ccc(OCCN2CCCCC2)cc1)c1ccc(OCCN2CCCCC2)cc1)c1ccc(Cl)cc1 | -99.7% (active)
23 | O=C1Nc2ccc(C(=O)O)cc2/C1=N/c1nnc(Sc2ccccc2)s1 | 98.4% (inactive)
24 | CCN1CCN(C(=O)[C@]23CCC(C)(C)C[C@@H]2C2=CC[C@@H]4[C@@]5(C)CCC(=O)C(C)(C)[C@@H]5CC[C@@]4(C)[C@]2(C)CC3)CC1 | 65.7% (inactive)
25 | Nc1ncnc2c1C(c1ccccc1)c1ccc3ccccc3c1O2 (stereo not given) | 80.9% (inactive)
26 | Cn1cc(-c2ccc3nc(-c4ccc(CC(=O)ONc5cc(C(C)(C)C)on5)cc4)cnc3c2)cn1 | 13.4% (inactive)
27 | Cc1ccc2c(c1)=C/C(=C\c1cc(-c3ccccc3)oc1O)C(=O)N=2 | 105% (inactive)
28 | COc1ccc(-c2nc3c(ncc4ccc(=O)[nH]c43)s2)cc1 | 59.9% (inactive)
29 | CC1CN(S(=O)(=O)c2oc(-c3ccc(Cl)cc3)nc2C#N)CC(C)O1 (stereo not given) | 28.1% (inactive)
30 | C#CCOC(=O)/C=C/c1cn(-c2ccccc2)nc1-c1ccc(OC)cc1 | 77% (inactive)
31 | O=C(Nc1cccc(Cl)c1)Nc1cccc(Cn2c(=O)[nH]c3ccc(Oc4ncccn4)cc3c2=O)c1 | 72.2% (inactive)
32 | COc1ccc(/C=C/C(=O)c2cc3c(N)c(C(=O)Nc4cccc5ccccc45)sc3nc2C)cc1 | 71.8% (inactive)
33 | CCCNc1nc2ccccc2c2c1S(=O)(=O)c1ccc(Cl)cc1C2=O | 10.7% (inactive)
34 | NC(=O)CSc1oc(-c2ccccc2)nc1S(=O)(=O)c1ccc(Br)cc1 | 64.4% (inactive)
35 | N#CSc1c[nH]c2cccc(/C=C/C(=O)/C=C(/C=C/c3cccc4[nH]cc(SC#N)c34)OB(F)F)c12 | -48.9% (active)
36 | C=C1C(=O)O[C@H]2[C@H]1CC/C(COC(=O)NCc1ccc(Cn3c(=O)sn(CCCCC)c3=O)cc1)=C\CC[C@@]1(C)O[C@@H]21 | 26.5% (inactive)
37 | N#CC(C#N)N=Nc1ccc(Br)cc1 | 16.6% (inactive)
38 | COc1ccc(-c2noc(C(=O)O)c2-c2cc(OC)c(OC)c(OC)c2)cc1 | 34.7% (inactive)
39 | COc1c(B(O)O)cccc1-c1cc(C)c2c(ccc3[nH]ncc32)n1 | 55.7% (inactive)
40 | COc1ccc2cc1Oc1ccc(cc1)C[C@H]1c3c(cc4c(c3Oc3cc5c(cc3OC)CCN(C)[C@@H]5C2)OCO4)CCN1C | 63% (inactive)
